Source: PubChem BioAssay AID1159580 (chemical genetic matrix, 2015)
About 2,000 (36%) of roughly 5,500 compounds were called active. Inconclusive results (about 18%) are left out. Cut-off read from the data, not from the text of the source: active = normalized growth mostly below about 0.91 (no sharp cut-off); inconclusive = no clear call, values can overlap the other calls; inactive = mostly above about 0.92. Some of the results follow.

Assay: chemical genetic growth profiling, strain panel (AID 1159580);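 note: tested at 20 µM; growth read once vehicle control cultures reached saturation at 30 °C; 1 = growth at the plate median or of vehicle wells; lower values mean less growth of the strain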
Details: growth OD
[1] = S. cerevisiae deletion strains, locus YAL013W, strain DEP1, hits give low values
[2] = S. cerevisiae deletion strains, locus YBR229C, strain ROT2, hits give low values
[3] = S. cerevisiae deletion strains, locus YDL101C, strain DUN1, hits give low values
[4] = S. cerevisiae deletion strains, locus YDL134C, strain PPH21, hits give low values
[5] = S. cerevisiae deletion strains, locus YDR150W, strain NUM1, hits give low values
[6] = S. cerevisiae deletion strains, locus YEL061C, strain CIN8, hits give low values
[7] = S. cerevisiae deletion strains, locus YGR078C, strain PAC10, hits give low values
[8] = S. cerevisiae deletion strains, locus YHR030C, strain SLT2, hits give low values
[9] = S. cerevisiae deletion strains, locus YHR087W, strain rtc3, hits give low values
[10] = S. cerevisiae deletion strains, locus YJL187C, strain SWE1, hits give low values
[11] = S. cerevisiae deletion strains, locus YJR043C, strain POL32, hits give low values
[12] = S. cerevisiae deletion strains, locus YJR075W, strain HOC1, hits give low values
[13] = S. cerevisiae deletion strains, locus YLR039C, strain RIC1, hits give low values
[14] = S. cerevisiae deletion strains, locus YLR058C, strain SHM2 (second series), hits give low values
[15] = S. cerevisiae deletion strains, locus YLR085C, strain ARP6, hits give low values
[16] = S. cerevisiae deletion strains, locus YLR262C, strain YPT6, hits give low values
[17] = S. cerevisiae deletion strains, locus YML094W, strain GIM5, hits give low values
[18] = S. cerevisiae deletion strains, locus YMR219W, strain ESC1, hits give low values
[19] = S. cerevisiae deletion strains, locus YMR263W, strain SAP30, hits give low values
[20] = S. cerevisiae deletion strains, locus YNL153C, strain GIM3, hits give low values
[21] = S. cerevisiae deletion strains, locus YNL298W, strain CLA4 (second series), hits give low values
[22] = S. cerevisiae deletion strains, locus YNL322C, strain KRE1, hits give low values
[23] = S. cerevisiae deletion strains, locus YNR030W, strain Alg12, hits give low values
[24] = S. cerevisiae deletion strains, locus YPL241C, strain CIN2, hits give low values
[25] = S. cerevisiae deletion strains, locus YPR135W, strain CTF4, hits give low values

Measured: normalized growth

FC(F)(F)c1cccc(CSc2n[nH]c(=S)s2)c1
inactive: [5] 0.903 | [8] 0.728 | [16] 0.838 | [17] 0.914
active: [1] 0.774 | [2] 0.479 | [3] 0.522 | [4] 0.883 | [6] 0.861 | [7] 0.427 | [9] 0.592 | [10] 0.51 | [11] 0.791 | [12] 0.31 | S. cerevisiae deletion strains, locus YKL190W, strain CNB1, hits give low values 0.887 | [13] 0.706 | [14] 0.797 | [15] 0.593 | [18] 0.606 | [19] 0.763 | [20] 0.533 | [21] 0.787 | [22] 0.873 | [23] 0.824 | S. cerevisiae deletion strains, locus YOL006C, strain TOP1, hits give low values 0.409 | [24] 0.833 | [25] 0.638

S=c1[nH]nc(SCCSc2n[nH]c(=S)s2)s1
inactive: [1] 0.969 | [2] 1.04 | [3] 0.947 | [4] 0.993 | [5] 1.03 | [6] 1.02 | [7] 0.952 | S. cerevisiae deletion strains, locus YGR229C, strain SMI1, hits give low values 0.987 | [8] 1.1 | [9] 1.02 | [11] 1.02 | [12] 1.06 | [13] 1 | [14] 0.989 | [15] 0.945 | [16] 1.16 | [17] 0.988 | [18] 0.969 | [19] 0.994 | S. cerevisiae deletion strains, locus YMR307W, strain GAS1, hits give low values 1 | [20] 1 | [21] 0.963 | [22] 0.987 | [23] 0.989 | S. cerevisiae deletion strains, locus YPL055C, strain LGE1, hits give low values 0.965 | [24] 0.984 | [25] 1.02 | S. cerevisiae strains, strain wild type, hits give low values 0.988
active: [10] 0.93
